Measurements taken from the supplement of paper PMC4371806.
Whole data set: some 1,600 compounds, median “plate-normalized OD600 growth (mean of duplicates)” near 0.31, cut for the lowest 2% near 0.23. The entries come from a sample that favours the lowest values as a whole.

System: Escherichia coli BW25113
Experiment: plate-normalized OD600 growth (mean of duplicates) (OD600 (normalized)); higher = more growth (less inhibition)
Conditions: 10 µM
Method: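 E. coli BW25113 in LB (100 µl, 96-well, no shaking) was exposed to 10 µM of each compound (here the ChemBridge subset of a ~30,000-member library) and grown at 37°C for 24 h or 15°C for 48 h, in duplicate. Growth was read as OD600 and the duplicate ODs were normalized across screening plates to correct plate-to-plate variation.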

Cc1cccc(CN2CCN(c3ccccc3)CC2)c1
plate-normalized OD600 growth (temperature: 15°C, 48 h): 0.223 | plate-normalized OD600 growth (temperature: 37°C, 24 h): 0.663

Oc1cccc(CN2CCN(c3ccc(F)cc3)CC2)c1
plate-normalized OD600 growth (temperature: 15°C, 48 h): 0.222 | plate-normalized OD600 growth (temperature: 37°C, 24 h): 0.646

Fc1ccc(N2CCN(CCc3ccccc3)CC2)cc1
plate-normalized OD600 growth (temperature: 15°C, 48 h): 0.24 | plate-normalized OD600 growth (temperature: 37°C, 24 h): 0.615

Cc1ccc2c(c1)C1CN(C)CCC1N2 (stereo not given)
plate-normalized OD600 growth (temperature: 15°C, 48 h): 0.227 | plate-normalized OD600 growth (temperature: 37°C, 24 h): 0.61

Nc1ccc(Oc2ccc(N)cc2)cc1
plate-normalized OD600 growth (temperature: 15°C, 48 h): 0.168 | plate-normalized OD600 growth (temperature: 37°C, 24 h): 0.608

Clc1cccc(N2CCN(Cc3ccc4c(c3)OCO4)CC2)c1
plate-normalized OD600 growth (temperature: 15°C, 48 h): 0.275 | plate-normalized OD600 growth (temperature: 37°C, 24 h): 0.647

Cc1ccccc1-n1c(/C=C/c2ccccc2[N+](=O)[O-])nc2ccccc2c1=O
plate-normalized OD600 growth (temperature: 15°C, 48 h): 0.239 | plate-normalized OD600 growth (temperature: 37°C, 24 h): 0.651

COc1ccccc1N1CCN(Cc2ccc(N(C)C)cc2)CC1
plate-normalized OD600 growth (temperature: 15°C, 48 h): 0.234 | plate-normalized OD600 growth (temperature: 37°C, 24 h): 0.615

O=c1cccc2n1C[C@H]1C[C@H]2CN(Cc2cccc(Cl)c2Cl)C1
plate-normalized OD600 growth (temperature: 15°C, 48 h): 0.28 | plate-normalized OD600 growth (temperature: 37°C, 24 h): 0.659

Cc1ccc(-c2nc3ccccc3c(=O)n2-c2cccc(O)c2)cc1
plate-normalized OD600 growth (temperature: 15°C, 48 h): 0.247 | plate-normalized OD600 growth (temperature: 37°C, 24 h): 0.61

OCCN1CCN(Cc2ccc(F)c(F)c2)CC1
plate-normalized OD600 growth (temperature: 15°C, 48 h): 0.247 | plate-normalized OD600 growth (temperature: 37°C, 24 h): 0.612

Oc1cccc(CN2CCN(c3ccccc3Cl)CC2)c1
plate-normalized OD600 growth (temperature: 15°C, 48 h): 0.26 | plate-normalized OD600 growth (temperature: 37°C, 24 h): 0.611

CCC(N)C(=O)c1ccc(Br)cc1 (stereo not given)
plate-normalized OD600 growth (temperature: 15°C, 48 h): 0.219 | plate-normalized OD600 growth (temperature: 37°C, 24 h): 0.624

COc1cccc(CN2CCN(c3cccc(Cl)c3)CC2)c1
plate-normalized OD600 growth (temperature: 15°C, 48 h): 0.26 | plate-normalized OD600 growth (temperature: 37°C, 24 h): 0.623

O=c1cccc2n1C[C@H]1C[C@H]2CN(Cc2c(Cl)cccc2Cl)C1
plate-normalized OD600 growth (temperature: 15°C, 48 h): 0.284 | plate-normalized OD600 growth (temperature: 37°C, 24 h): 0.625

CN1C(=O)N(C)C(=O)C(CCc2ccncc2)(CCc2ccncc2)C1=O
plate-normalized OD600 growth (temperature: 15°C, 48 h): 0.266 | plate-normalized OD600 growth (temperature: 37°C, 24 h): 0.631

COc1ccc(Br)cc1CN1CCN(C)CC1
plate-normalized OD600 growth (temperature: 15°C, 48 h): 0.26 | plate-normalized OD600 growth (temperature: 37°C, 24 h): 0.617

CCN1CCN(Cc2ccc(OC)c(C)c2)CC1
plate-normalized OD600 growth (temperature: 15°C, 48 h): 0.261 | plate-normalized OD600 growth (temperature: 37°C, 24 h): 0.606

CN1C(=O)C(C2(C#N)CCCCC2)C(=O)N(C)C1=O
plate-normalized OD600 growth (temperature: 15°C, 48 h): 0.264 | plate-normalized OD600 growth (temperature: 37°C, 24 h): 0.635

Cc1[nH]c2ccccc2c1CCCNC1CCCCC1
plate-normalized OD600 growth (temperature: 15°C, 48 h): 0.264 | plate-normalized OD600 growth (temperature: 37°C, 24 h): 0.644

COc1ccc(N2CCN(Cc3ccc(N(C)C)cc3)CC2)cc1
plate-normalized OD600 growth (temperature: 15°C, 48 h): 0.271 | plate-normalized OD600 growth (temperature: 37°C, 24 h): 0.65

COc1cc(Cc2ccc(N)c(OC)c2)ccc1N
plate-normalized OD600 growth (temperature: 15°C, 48 h): 0.255 | plate-normalized OD600 growth (temperature: 37°C, 24 h): 0.625

COc1cc(CN2C[C@@H]3C[C@@H](C2)c2cccc(=O)n2C3)cc(I)c1O
plate-normalized OD600 growth (temperature: 15°C, 48 h): 0.263 | plate-normalized OD600 growth (temperature: 37°C, 24 h): 0.634

Fc1ccc(CN2CCN(c3cccc(Cl)c3)CC2)c(F)c1
plate-normalized OD600 growth (temperature: 15°C, 48 h): 0.253 | plate-normalized OD600 growth (temperature: 37°C, 24 h): 0.623

Cc1ccccc1CN1CCN(c2ccc([N+](=O)[O-])cc2)CC1
plate-normalized OD600 growth (temperature: 15°C, 48 h): 0.23 | plate-normalized OD600 growth (temperature: 37°C, 24 h): 0.605

COc1ccc(CN2C(=O)CC(=O)NC2=O)cc1
plate-normalized OD600 growth (temperature: 15°C, 48 h): 0.265 | plate-normalized OD600 growth (temperature: 37°C, 24 h): 0.633

COc1cccc(CN2CCN(c3ccccc3)CC2)c1
plate-normalized OD600 growth (temperature: 15°C, 48 h): 0.252 | plate-normalized OD600 growth (temperature: 37°C, 24 h): 0.608

CCOc1cc(/C=C/[N+](=O)[O-])ccc1O
plate-normalized OD600 growth (temperature: 15°C, 48 h): 0.209 | plate-normalized OD600 growth (temperature: 37°C, 24 h): 0.585

Cc1cccc(C)c1-n1nnnc1C1(Nc2cccc(O)c2)CCCCC1
plate-normalized OD600 growth (temperature: 15°C, 48 h): 0.252 | plate-normalized OD600 growth (temperature: 37°C, 24 h): 0.643

COC1CCCCC1NC1CCCCC1 (stereo not given)
plate-normalized OD600 growth (temperature: 15°C, 48 h): 0.234 | plate-normalized OD600 growth (temperature: 37°C, 24 h): 0.614
